# Screens (PubChem)
# The full list was thinned out, with hits kept by preference.
# Sa helicase inh: blocks Staphylococcus aureus DNA helicase; AID 485395; inhibition, % (test concentration not listed); purified S. aureus helicase, fluorescence unwinding assay; actives 0.05% (n = 120,000); in the data active = inhibition above about 25%, passing the limit was not always enough;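 note: 0% = mean of negative control wells and 100% = mean of positive control wells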
# Sa growth 42C: blocks Staphylococcus aureus growth; actives 0.53% (n = 170,000); S. aureus RN4220 growth, OD600, 20 h, 42 °C; stronger effect = lower value; relative growth, % (test concentration not listed); AID 720641;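 active = relative growth at most 50% at the other temperature and 20+ points below 30 °C, or under 10% at both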
# * marks the source's active call; other numbers are inactive results; nt = no result given; ! = not active in a repeat.
SMILES,Sa helicase inh,Sa growth 42C
CCOc1ccc(NC(=O)N2CCN(c3ccc(Cl)c(Cl)c3)CC2)cc1,nt,107
CO/N=C(\C(=O)O)c1csc(N)n1,17,92
CC(=O)Oc1ccccc1C(=O)Nc1ccc(OC(F)F)cc1,-19,4.2*
O=C1N(Cc2ccccc2)c2cccc3cccc(c23)N1Cc1ccccc1,-1,113
COc1ccc(-c2n[nH]c(=S)o2)cc1OC,-15,93
O=C(O)C1C2C=CC3(CN(CC4CCCO4)C(=O)C13)O2 (stereo not drawn),12,101
Cc1ccc(Nc2nc(CN(C)CCCc3[nH]nc(N)c3C#N)cs2)cc1,-11,-1.1*
CC1(C)SC(c2ccc(C3NC(C(=O)O)C(C)(C)S3)cc2)NC1C(=O)O (stereo not drawn),18,92
COc1cccc(NC(=O)c2oc3ccc(S(=O)(=O)N4CCCCCC4)cc3c2C)c1,nt,115
COc1ccccc1CNC(=O)CC1N=C2c3ccccc3N=C(SCC(=O)Nc3ccc(F)cc3)N2C1=O (stereo not drawn),nt,66
CC[n+]1c(C)sc2ccccc21,16,46
Fc1ccc(Cn2[nH]nnc2=S)cc1,nt,94
Cc1cccc(C)c1NC(=O)Cn1c(S(=O)(=O)CC(N)=O)nc2ccccc21,5,84
COc1ccc(NC(=O)c2sc(=S)n3c2[nH]c(=O)c2ccccc23)cc1,-13,35
Cc1cc(N2CCCC2)nc(-n2nc(C)cc2C)n1,0,7.7*
CCN(CC)CC(O)COc1ccc(C(C)(C)CC)cc1C(C)(C)CC (stereo not drawn),-3,-0.7*
CCc1ccc(NS(=O)(=O)c2ccc(CN3C(=O)c4cccnc4C3=O)cc2)cc1,8,87
CCN(CC)S(=O)(=O)c1cccc(C(=O)OCC(=O)c2ccc3c(c2)OCO3)c1,2,92
CCOc1cc2c(cc1OCC)C1CC(=O)N(c3cccc(C)c3)C(=O)N1CC2 (stereo not drawn),14,91
CCN(CC(=O)NC1CCS(=O)(=O)C1)c1nc(-c2cccnc2)nc2sc3c(c12)CCCC3 (stereo not drawn),14,86
Oc1c(Cl)cc(Cl)cc1Sc1cc(Cl)cc(Cl)c1O,nt,-0.6*
CCc1ccn2cc(-c3cc(-c4ccccc4)no3)nc2c1,nt,99
O=C(Nc1cccnc1)c1ccc(Oc2cc(Cl)cc(Cl)c2)o1,nt,106
Cc1ccc(Cl)cc1N1CCN(Cn2sc3ccccc3c2=O)CC1,2,-0.4*
N#CCOc1nc(OCC#N)nc(OCC#N)n1,-9,28*
SMILES,Sa helicase inh,Sa growth 42C
CCN1/C(=C/C=C2\SC(=S)N(C)C2=O)Oc2ccccc21,-14,88
CCOC(=O)C(C#N)c1c(F)c(F)c(Br)c(F)c1F (stereo not drawn),-4,-1.0*
CS(=O)(=O)c1ccc(-c2csc(-c3cccs3)n2)cc1,15,96
Cc1cc(=S)cc(-c2ccccc2)n1CCN1CCOCC1,2,93
Cc1ccc(Nc2nc(C(=O)N(C)Cc3ccccc3)cs2)cc1,-7,131
Cc1ccccc1Nc1cc(C)c(C#N)c2nc3ccccc3n12,10,1.2*
NNc1ccc(Cl)c(Cl)c1,-16,87
CCCN1CCC(NC(=O)Nc2ccc(OC)c(OC)c2)CC1,-6,97
CN1/C(=C/C=C(C#N)C#N)C=Cc2ccccc21,-50,76
FC(F)(F)c1cc(-c2ccccc2)nc(N2CCCC2)n1,3,102
Cn1ccc2c(OCC(=O)NCc3ccccc3)cccc2c1=O,nt,116
Cc1ccc(S(=O)(=O)N(CC(=O)N2CCCCCC2)c2ccc(C)c(Cl)c2)cc1,7,113
CCCSc1ncc(Cl)c(C(=O)Nc2ccc(S(=O)(=O)N(C)c3ccccc3)cc2)n1,nt,105
O=C(O)CCC(=O)OC[C@@H](NC(=O)C(Cl)Cl)[C@H](O)c1ccc([N+](=O)[O-])cc1,nt,83
CCn1cc(C(=O)NN)c(=O)c2cc(F)c(N3CCCC3)cc21,-3,74
COc1cccc(OC)c1/C(O)=C(\C#N)c1nc2ccccc2s1,1,1.4*
CC1COc2c(N3CCN(C)CC3)c(F)cc3c(=O)c(C(=O)OCc4ccccn4)cn1c23 (stereo not drawn),11,-1.0*
CN(CC(=O)Nc1ncc(Cl)cc1Cl)Cc1ccc(Cl)cc1,-4,93
N#C/C(C(N)=O)=C1/C(=O)Nc2ccc(Br)cc21,12,9.1*
CCCCN1Cc2c(sc(C)c2C)N(C(=O)c2ccccc2)C1,22,96
CC[n+]1c(/C=C/Nc2ccccc2)sc2ccccc21,8,103
Cn1nc(C(=O)N2CCC(c3ccccc3)C2)c2c1-c1ccsc1CC2 (stereo not drawn),2,105
CC(C)(C)c1ccc(Cn2c(=N)n(CC(O)c3ccco3)c3ccccc32)cc1 (stereo not drawn),-4,31
CCn1cc(C(=O)O)c(=O)c2cc(F)c(N3CCNC(C)C3)c(F)c21 (stereo not drawn),nt,-0.6*
c1ccc(-c2csc3ncnc(NCCCn4ccnc4)c23)cc1,nt,81
SMILES,Sa helicase inh,Sa growth 42C
CC(C)Cn1cnc2c(c(-c3ccccc3)c(-c3ccccc3)n2Cc2ccco2)c1=N,0,48*
CCc1ccc(CCC(=O)Nc2sc3c(c2C(=O)OC)CCCC3)o1,5,112
O=C(NCc1ccc(F)cc1)C(=O)NCC(c1cccs1)S(=O)(=O)c1cccs1 (stereo not drawn),nt,129
O=S(=O)(c1cccs1)c1cccs1,nt,94
O=c1c(-c2nc(-c3ccc(Cl)cc3)no2)cnc2n1CCS2,-1,117
O=C1C2=C(Nc3ccccc3SC2c2ccc(Cl)c(Cl)c2)c2ccccc21 (stereo not drawn),nt,112
COC(=O)c1ccc2c(c1)N(Cc1ccccc1)C(=O)c1ccccc1S2,1,91
CC1CN(Cc2cc(Cl)c3cccnc3c2O)CC(C)O1 (stereo not drawn),1,0.6*
COc1c(N2C[C@@H]3CCCN[C@@H]3C2)c(F)cc2c(=O)c(C(=O)O)cn(C3CC3)c12,nt,-0.9*
CCc1c(C)sc2c1CCN(C(=O)Nc1cc(C)cc(C)c1)C2c1ccccc1 (stereo not drawn),nt,89
COc1cccc(CNc2ccc3c(c2)ncn3C2CCCCC2)c1,2,0.1*
Cc1cc(C)[nH]c(=S)n1,-4,77
COCc1cc(=O)n2[nH]cc(-c3ccc(Cl)cc3)c2n1,17,113
COc1ccc(CN2CNc3nc4ccccc4n3C2)cc1,-6,70
CO/N=C(/C(=O)NC1C(=O)N2C(C(=O)OC(C)OC(C)=O)=C(COC(N)=O)CSC12)c1ccco1 (stereo not drawn),nt,26
Cc1c(-c2ccccc2)cc2ccccn12,-18,4.3*
CCOc1ccc(CNC(=O)c2ccc(Sc3ccc(Cl)cc3)c(NC(C)=O)c2)cc1OC,nt,87
Cc1ccc(Cl)cc1N1CCN(C(=O)Cn2nc(C)c3sc4ccccc4c3c2=O)CC1,nt,114
CCCN(CCC)C(=O)/C=C/c1cc(OC)c(OC)c(OC)c1,15,107
Cc1cc(=S)nc(C(C)C)[nH]1,-6,28*
c1ccc(-c2ccc(C(c3ccccc3)n3ccnc3)cc2)cc1 (stereo not drawn),nt,1.6*
N#C/C(=C\c1ccc(N2CCCC2)o1)c1ccccc1,-134,77
CC1CCC2(CC1)C(=O)NC(=O)N2C (stereo not drawn),0,102
Cc1ccc(C(=O)Nc2ccc(C(=O)OCc3cc(=O)n4c5c(sc4n3)CCCC5)cc2)cc1,nt,100
COc1ccc2c(c1)s/c(=N\NC(=S)NC(=O)CN1C(=O)CCC1=O)n2C,4,0.5*
CC(C)(C)NC(=O)c1cc(Br)cc2c1OCC2,nt,84
COc1ccc(Nc2cc(C)nc3ccc(OC)cc23)cc1,63*,88
COCc1ccc(C(=O)NCc2ccncc2)cc1,2,106
CC(=O)Oc1ccccc1C(=O)N(c1ccccc1)C(C)C1CC1 (stereo not drawn),11,98
